Source: PubChem BioAssay (NCATS)
Records with an inconclusive call do not appear. Calls of active or inactive are those of the source. The call rests on the fitted dose curve; in most records, active means well fitted cell-killing curve with a large enough effect; inconclusive means small, poorly fitted or top-dose-only effect; inactive means flat fitted curve, though single readings scatter.

Assay: Cell Viability - LYMP1-003 - Assay at 40 hr (AID 964); further: nearly all actives have a fitted effect of over 60% in size
Settings: LYMP1-003 lymphoblastoid viability; series mostly up to 92.2 µM
Excerpt: NIH Chemical Genomics Center [NCGC]
NIH Molecular Libraries Screening Centers Network [MLSCN]
National Institutes of Environmental Health Sciences [NIEHS]
National Toxicology Program [NTP]
We have developed a 1536-well cell-based assay for quantitative high throughput screening (qHTS) against a number of cell lines to determine in vitro cytotoxicity of small molecules. This particular assay uses a human lymphoblastoid cell line (LYMP1-003) purchased from Coriell Institute for Medical Research.
NCGC Assay Protocol Summary:
The CellTiter-Glo luminescent cell viability assay (Promega) is a homogeneous method to measure the number of viable cells in culture. The end point readout of this assay is based on quantitation of intracellular ATP, an indicator of metabolic activity, using the luciferase reaction. Luciferase catalyzes the oxidation of beetle Luciferin to oxyluciferin and light in the presence of ATP. The luminescent signal is proportional to amount of ATP present.
Using the CellTiter-Glo luminescent cell viability assay, the amount of cellular ATP was measured in the lymphoblastoid cell line with complete culture medium following compound treatment for 40 hours. The assay was performed in opaque white Kalypsys 1536-well plates. In the screen, tetraoctylammonium bromide was used as positive control. Library compounds were measured for their ability to cause acute toxicity in the cell line, as reflected by a decrease in intracellular ATP levels, in a concentration-dependent manner. […] AC50 values were determined from concentration-response data modeled with the standard Hill equation.
qHTS protocol for CellTiter Glo lymphoblastoid cellular assay
[Step] [Parameter] [Value] [Description]
1. Reagent; 5 uL; 2500 lymphoblastoid cells/well
2. Time; 5 hr; 37 C incubation
4. Controls; 23 nL; Tetraoctylammonium bromide 6.4pM to 92 uM
5. Time; 40 hr; 37 C incubation
6. Reagent; 5 uL; CellTiter Glo reagent
7. Time; 30 min; Room Temperature
8. Detection; Luminescence; Viewlux plate reader
Keywords: cell viability, cytotoxicity, lymphoblastoid cell line, luminescence, NTPHTS, NTPHTS_NCGC, NIEHS, DSSTox, MLSMR, MLSCN, NIH Roadmap, qHTS, NCGC

Compound | outcome
C[C@]12CCC(=O)C=C1CC[C@@H]1[C@@H]2CC[C@]2(C)C(=O)CC[C@@H]12 | inactive
CC(C)NC(C)C | inactive
Nc1ccccc1C(=O)O | inactive
O=P1(N(CCCl)CCCl)NCCCO1 (stereo not drawn) | inactive
CCCC(C)(COC(N)=O)COC(N)=O | inactive
CCC(C)(C)c1ccc(O)cc1 | inactive
CC(C)c1cccc(C(C)C)c1O | inactive
COP(=S)(OC)Oc1ccc(SC)c(C)c1 | inactive
C[C@]1(O)CC[C@H]2[C@@H]3CCC4=CC(=O)CC[C@]4(C)[C@@]3(F)[C@@H](O)C[C@@]21C | inactive
COC(=O)C(c1ccccc1)C1CCCCN1 (stereo not drawn) | inactive
Oc1ccc(Cl)cc1 | inactive
COc1cc(OC)c(OC)cc1C=O | inactive
Clc1ccc(C(c2ccc(Cl)cc2)C(Cl)(Cl)Cl)cc1 | inactive
C[C@]12CCC(=O)C=C1CC[C@@H]1[C@@H]2CC[C@@]2(C)[C@H]1CC[C@]2(C)O | inactive
CN1C[C@H](C(=O)N[C@]2(C)O[C@@]3(O)[C@@H]4CCCN4C(=O)[C@H](Cc4ccccc4)N3C2=O)C=C2c3cccc4[nH]cc(c34)C[C@H]21 | inactive
CCOC(=O)CC(SP(=S)(OC)OC)C(=O)OCC (stereo not drawn) | inactive
Nc1ccccc1 | inactive
NCCc1ccc(O)cc1 | inactive
